Experimental data from PubChem BioAssay.
Active and inactive are the calls of the source. Unless noted, no rule for the calls is given here.

How the values were obtained:
[1] = resazurin metabolic signal in HepG2 cells – cell-based, resazurin fluorescence, 24 h, PK04 Diversity Set, profiling panel (AID 1172); conditions: HepG2 viability, higher = more signal; also: test concentration not given here
[2] = budding yeast growth changes without added modifier – OD600, strain BY4716, 24 h, basal condition, primary screen (AID 1173); conditions: S. cerevisiae BY4716 growth, OD600, 24 h; higher = more signal, called active from +8 up or from −8 down
[3] = viability profiling in MM1S myeloma cells – cell-based, resazurin fluorescence, basal, 24 h, PK04 Diversity Set, profiling panel (AID 1174); conditions: higher = more signal, called active from +8 up or from −8 down;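 also: MM1S multiple myeloma cell line; test concentration not given here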
[4] = target: Dihydroorotate dehydrogenase (quinone), mitochondrial (Plasmodium falciparum (isolate 3D7)) (UniProt Q08210); assay: inhibition of P. falciparum DHODH – biochemical, C-terminal His tag, absorbance 600 nm, primary screen (AID 1175); conditions: PfDHODH enzyme, DCIP absorbance 600 nm; higher = more signal, called active from +8 up or from −8 down;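 also: recombinant parasite enzyme with a five histidine tag at its C terminus; test concentration not given here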
Chain of Dihydroorotate dehydrogenase (quinone), mitochondrial (Plasmodium falciparum (isolate 3D7)) (Q08210 whole entry, looked up): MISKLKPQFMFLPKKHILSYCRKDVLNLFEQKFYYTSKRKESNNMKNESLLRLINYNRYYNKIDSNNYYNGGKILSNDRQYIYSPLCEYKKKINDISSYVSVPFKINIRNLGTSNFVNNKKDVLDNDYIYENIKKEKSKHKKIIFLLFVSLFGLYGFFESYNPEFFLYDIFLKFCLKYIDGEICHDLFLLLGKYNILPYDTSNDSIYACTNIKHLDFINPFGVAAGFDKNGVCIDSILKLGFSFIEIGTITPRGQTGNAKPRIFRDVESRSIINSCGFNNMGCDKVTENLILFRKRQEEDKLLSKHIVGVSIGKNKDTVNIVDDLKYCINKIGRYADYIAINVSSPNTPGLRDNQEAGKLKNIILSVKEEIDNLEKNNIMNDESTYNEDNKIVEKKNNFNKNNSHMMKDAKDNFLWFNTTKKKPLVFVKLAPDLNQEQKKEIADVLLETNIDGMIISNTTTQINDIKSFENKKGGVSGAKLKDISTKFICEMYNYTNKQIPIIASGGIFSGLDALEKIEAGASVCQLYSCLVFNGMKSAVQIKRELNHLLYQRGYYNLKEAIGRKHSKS

[5] = inhibition of PAO1 biofilm formation – strain PAO1, LB-PBS medium, absorbance 600 nm, primary screen (AID 1176); also: test concentration not given here; conditions: P. aeruginosa PAO1 growth/biofilm, A600, 12 h; higher = more signal
[6] = growth modulation of vineyard yeast isolate – strain RM11-1a, OD600, basal, 24 h, primary screen (AID 1177);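 also: cultures grown under basal conditions with no added stressor; test concentration not given here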; conditions: S. cerevisiae RM11-1a growth, OD600, 24 h; higher = more signal, called active from +8 up or from −8 down
[7] = growth of efflux-deficient E. coli DRC39 – strain DRC39, OD650, 24 h, E. coli filamentation inducers, primary screen (AID 1178);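 also: growth measured as culture turbidity by optical density at 650 nm; test concentration not given here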; conditions: E. coli DRC39 acrAB, higher = more signal, called active from +8 up or from −8 down
[8] = growth of efflux-deficient E. coli DRC39 – strain DRC39, OD650, 48 h, E. coli filamentation inducers, primary screen (AID 1179);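 also: screen aims at cell division blockers that make cells filament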; conditions: E. coli DRC39 delta-acrAB growth, higher = more signal, called active from +8 up or from −8 down
[9] = viability profiling in RPMI8226 myeloma cells – cell-based, resazurin fluorescence, basal, 24 h, PK04 Diversity Set, profiling panel (AID 1180); conditions: higher = more signal;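 also: RPMI8826 multiple myeloma cell line at 5000 cells per well; test concentration not given here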
[10] = target: E3 ubiquitin-protein ligase XIAP (Homo sapiens) (UniProt P98170); assay: small molecules binding XIAP protein – biophysical, small-molecule microarray, fluorescence 635 nm, primary screen (AID 1181); conditions: higher = more signal;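 also: score merges 667 nm emission and signal to noise over triplicate slides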
Chain of E3 ubiquitin-protein ligase XIAP (Homo sapiens) (P98170 whole entry, looked up): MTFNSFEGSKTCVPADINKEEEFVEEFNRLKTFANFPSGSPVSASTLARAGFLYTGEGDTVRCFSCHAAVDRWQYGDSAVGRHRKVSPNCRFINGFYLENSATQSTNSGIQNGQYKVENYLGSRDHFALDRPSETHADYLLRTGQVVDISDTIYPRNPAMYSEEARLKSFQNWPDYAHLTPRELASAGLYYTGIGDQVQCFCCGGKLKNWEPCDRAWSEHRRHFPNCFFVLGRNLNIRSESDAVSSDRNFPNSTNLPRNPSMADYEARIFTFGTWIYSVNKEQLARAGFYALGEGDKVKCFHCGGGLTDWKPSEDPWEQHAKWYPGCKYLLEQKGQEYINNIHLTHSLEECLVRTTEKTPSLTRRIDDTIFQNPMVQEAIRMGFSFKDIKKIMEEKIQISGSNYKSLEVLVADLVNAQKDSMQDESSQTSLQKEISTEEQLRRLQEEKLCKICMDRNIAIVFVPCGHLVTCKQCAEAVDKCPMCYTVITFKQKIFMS

| Compound | z-score [1] | z-score [2] | z-score [3] | composite z-score [4] | z-score [5] | z-score [6] | z-score [7] | z-score [8] | z-score [9] | composite z-score [10] |
| --- | --- | --- | --- | --- | --- | --- | --- | --- | --- | --- |
| O=C1O[C@H](c2ccccc2)[C@H](c2ccccc2)N2[C@H]1[C@@H](C(=O)Nc1nc3ccccc3s1)[C@]1(C(=O)Nc3ccccc31)[C@H]2c1ccc(O)cc1 | -0.166 | -0.373 (inactive) | -2.72 (inactive) | 0.192 (inactive) | 1.18 (inactive) | -0.393 (inactive) | -0.797 (inactive) | -1.24 (inactive) | -2.81 | -0.127 |
| N#Cc1ccc(NN2C(C(O)c3ccc([N+](=O)[O-])cc3)C=CC3C(=O)N(c4ccccc4)C(=O)C32)cc1 (stereo not given) | -1.07 | -0.203 (inactive) | -0.55 (inactive) | -0.0079 (inactive) | 1.23 (inactive) | -0.487 (inactive) | -0.685 (inactive) | -0.418 (inactive) | -1.08 | -0.0391 |
| COc1ccc([Si](C)(C)[C@@H]2[C@@H](CC(=O)N3CCC[C@H]3CO)O[C@]3(C(=O)N(C)c4c(Br)cc(C)cc43)[C@H]2C)cc1 | 0.27 | -1.62 (inactive) | 0.62 (inactive) | -1.88 (inactive) | 0.331 (inactive) | -1 (inactive) | 0.233 (inactive) | 0.0205 (inactive) | -0.128 | 0.287 |
| C=CC(=C)C1=CCO[C@@H]1[C@H]1CCCN1S(=O)(=O)c1ccccc1[N+](=O)[O-] | 1.09 | -0.793 (inactive) | -0.22 (inactive) | -0.426 (inactive) | -0.578 (inactive) | 0.223 (inactive) | 0.858 (inactive) | 0.714 (inactive) | 0.187 | -0.119 |
| COCCCNC(=O)[C@@]1(CCC(=O)OC(C)(C)C)N=C(c2ccc(OCCCO)cc2)O[C@H]1c1ccccc1CN=[N+]=[N-] | 0.495 | -0.78 (inactive) | -0.0488 (inactive) | -0.256 (inactive) | -0.167 (inactive) | 0.424 (inactive) | 0.481 (inactive) | -0.28 (inactive) | 0.423 | -0.212 |
| O=C1OCCC/C=C\[C@H]2OC34C=CCN(Cn5nnc6ccccc65)C(=O)[C@H]3N(CCCCCO)C(=O)[C@@H]4C12 (stereo not given in full) | 0.502 | -0.419 (inactive) | 0.812 (inactive) | -1.01 (inactive) | 0.193 (inactive) | -0.564 (inactive) | 0.376 (inactive) | -0.0083 (inactive) | 0.692 | 0.178 |
| COC(=O)[C@@]1(Cc2ccc(F)cc2)[C@H]2c3cc(C(=O)N4CCCC4)n(Cc4cccc5ccccc45)c3C[C@H]2CN1C(=O)c1ccccc1 | -0.296 | 1.28 (inactive) | -1.53 (inactive) | -0.422 (inactive) | 0.784 (inactive) | 0.0161 (inactive) | -1.11 (inactive) | -0.974 (inactive) | -1.25 | 0.487 |
| COC(=O)C(CC#Cc1ccc2c(c1)[C@]1(C(=O)N2)[C@H](C(=O)NC[C@H](O)c2ccccc2)[C@H]2C(=O)O[C@H](c3ccccc3)[C@H](c3ccccc3)N2[C@@H]1c1ccc(OCCO)cc1)C(=O)OC | 0.0416 | 1.77 (inactive) | -0.0507 (inactive) | -16.8 (active) | 3.42 (inactive) | 2.62 (inactive) | 0.389 (inactive) | 0.335 (inactive) | -0.223 | 0.201 |
| C=CCOC(=O)[C@H]1[C@@H]2C(=O)O[C@@H](c3ccccc3)[C@@H](c3ccccc3)N2[C@@H](c2ccc(OCCOC(=O)[C@@H]3C[C@@H]4C(=O)N5CCC[C@H]5C(=O)N4[C@@H]3c3ccc(O)cc3)cc2)[C@]12C(=O)Nc1ccccc12 | 0.196 | 0.865 (inactive) | 0.841 (inactive) | -0.379 (inactive) | 0.957 (inactive) | 2.73 (inactive) | 0.468 (inactive) | 0.971 (inactive) | 1.71 | 0.224 |
| C=C(COC)C(=O)CC[C@@H](OC(=O)c1cccnc1)c1ccc(CO)o1 | 0.114 | -0.0873 (inactive) | 0.78 (inactive) | -0.604 (inactive) | 0.649 (inactive) | -0.318 (inactive) | 0.831 (inactive) | 0.555 (inactive) | 0.807 | -0.0802 |
| C=CCC(OC(C)=O)[C@@H]1[C@@H](N(Cc2ccc(-c3ccccc3)cc2)C(=O)Cc2ccc(OC)cc2)c2cc(OCCCO)ccc2N1C(=O)c1ccc2ccccc2n1 (stereo not given in full) | 0.0252 | -0.594 (inactive) | 0.525 (inactive) | -0.574 (inactive) | -0.24 (inactive) | -1.15 (inactive) | 1.29 (inactive) | 0.644 (inactive) | 1.07 | -0.266 |
| O=c1cccc(C=Cc2ccccc2)o1 | 0.266 | -2.09 (inactive) | 0.835 (inactive) | 0.0681 (inactive) | -0.212 (inactive) | -0.0064 (inactive) | -0.131 (inactive) | 0.761 (inactive) | -0.0628 | -0.248 |
| CC(C)C(O)C1C=CC2C(=O)N(c3ccccc3)C(=O)C2N1Nc1ccc(C#N)cc1 (stereo not given) | -1.45 | -2.14 (inactive) | -1.66 (inactive) | -1.02 (inactive) | 1.11 (inactive) | -0.0111 (inactive) | -0.718 (inactive) | 0.0323 (inactive) | -0.47 | 0.0073 |
